Assay results from PubChem BioAssay AID2391 (Southern Research Specialized Biocontainment Screening …, 2010).
The campaign covered roughly 310,000 compounds. About 410 (0.13%) were called active. About 2% were inconclusive and are not listed. How the calls were made is not given here. Not all results are given here. Potency and affinity values are given separately.

Test: RSV antiviral activity via CPE protection, HEp-2 cells, primary 10 µM value included (AID 2391)
Settings: RSV-induced CPE inhibition, at 10 µM, active compounds read high

CPE inhibition, inactive:
COC(=O)c1ccc(C(C(=O)NC2CCCCC2)N(Cc2ccc(F)cc2)C(=O)Cc2cccs2)cc1 (stereo not drawn) 7.57%
CC(=O)OCCNC(=O)Cn1cnc2c1c(=O)n(C)c(=O)n2C 0.79%
COc1ccc(C2CC(C(F)(F)F)n3nc(C(N)=O)c(Cl)c3N2)cc1OC (stereo not drawn) 3.38%
CC1CCN(CC(=O)Nc2ccc(S(=O)(=O)N3CCCCC3)cc2)CC1 -0.34%
Cc1ccc(N2CC(C(=O)Nc3ccc(S(=O)(=O)N4CCOCC4)cc3)CC2=O)cc1 (stereo not drawn) -0.55%
COc1ccc(CCNC(C)=O)cc1 3.67%
CCOC(=O)C1(Cc2cccc(OC)c2)CCN(CCO)CC1 -1.67%
Cc1c(C(=O)N(C)Cc2cccc(F)c2)oc2c(Cl)cccc12 18%
COc1cc(-c2nc3c(c(C)nn3-c3ccccc3)c3cc(OC)c(OC)cc23)ccc1O 57.5%
COc1cc2c(-c3ccccc3O)nc3c(c(C)nn3-c3ccccc3)c2cc1OC 1.81%
Cc1ccc(Nc2nc(CSc3nnc(-c4ccncc4)n3C)cs2)cc1 1.07%
Cc1cc(C)n2nc(SCc3c(F)cccc3Cl)nc2n1 0.85%
CN(C)S(=O)(=O)c1ccc2c(c1)C(=NO)c1cc(S(=O)(=O)N(C)C)ccc1-2 2.67%
CN(CCO)S(=O)(=O)c1ccc2c(c1)C(=NO)c1cc(S(=O)(=O)N(C)CCO)ccc1-2 -0.46%
CCS(=O)(=O)N1CCN(c2ccccn2)CC1 -0.21%
Cn1nnnc1SCC(=O)N(C1CCCCC1)C1CCS(=O)(=O)C1 (stereo not drawn) -0.03%
CCC(=O)NCCc1nc2cc(NC(=O)Nc3ccccc3)ccc2n1C 1.28%
CC(NC(=O)c1ccc(F)cc1Cl)C1CC2CCC1C2 (stereo not drawn) 1.15%
COCc1cc(C)nc(SCC(=O)Nc2cc(C(F)(F)F)ccc2N2CCOCC2)c1C#N 1.23%
COCc1cc(C)nc(SCC(=O)Nc2ccc(N3CCOCC3)cc2)c1C#N 1.56%
CC(=O)CC(C)(C)n1nnc(-c2ccccc2)n1 1.03%
COc1ccc(CNC(=O)N2CCN(c3ccc(F)cc3)CC2)cc1 0.79%
Nn1c(SCc2cccc3ccccc23)nnc1-c1ccco1 0.35%
Cn1c(SCc2ccccc2)nnc1-c1ccco1 3.37%
Cc1ccc(SCCOCCN2CCOCC2)cc1 -1.12%
Cc1sc2nc(C(C)C)nc(SCC(=O)N3c4ccccc4CC3C)c2c1C (stereo not drawn) 16.1%
Cc1sc2nc(C3CC3)nc(SCC(=O)N3CCCc4ccccc43)c2c1C 20.9%
Cc1sc2nc(C3CC3)nc(SCC(=O)N3CCc4ccccc4C3)c2c1C 1.85%
CCc1nc(SCC(=O)N2CC(=O)Nc3ccccc32)c2c(C)c(C)sc2n1 0.22%
COc1ccccc1N=Nc1nc(-c2ccccc2)c(-c2ccccc2)[nH]1 12.4%
CC(C)CNC(=O)COC(=O)CNC(=O)c1cc(Cl)cc([N+](=O)[O-])c1 1.69%
COC(=O)C1=C(C)N(c2ccccc2)/C(=C/c2ccco2)C1=O 0.77%
CCc1ccc(NCCC(=O)c2ccc(Br)cc2)cc1 0.86%
CCS(=O)(=O)N1CCCC(C(=O)Oc2ccc(Br)cc2)C1 (stereo not drawn) -0.04%
O=C(O)c1cccc(NC(=O)c2cn(-c3ccccc3)nc2-c2ccc([N+](=O)[O-])cc2)c1 19%
COc1cc(OC)cc(-c2oc(=O)c3cc(OC)c(OC)cc3c2/C=C/c2ccc(F)cc2)c1 3.91%
COc1ccc(-c2oc(=O)c3cc(OC)c(OC)cc3c2/C=C/c2ccc(F)cc2)cc1 5.33%
Cc1cc(N(C(=O)c2ccco2)C(C(=O)NC2CCCCC2)c2ccccc2)ccc1-n1cnnn1 (stereo not drawn) 0.41%
CCN(CC)c1ccc(NC(=O)C(C)C)cc1 0.56%
COc1cccc(N2CCN(S(=O)(=O)c3c(C)[nH]c(C)c3C(=O)N3CCCCC3)CC2)c1 1.56%
Cc1[nH]c(C)c(S(=O)(=O)N2CCN(c3cccc(C(F)(F)F)c3)CC2)c1C(=O)N1CCCC1 2.4%
Cc1[nH]c(C)c(S(=O)(=O)N2CCN(c3ccccc3)CC2)c1C(=O)N1CCCCC1 0.61%
Cc1[nH]c(C)c(S(=O)(=O)N2CCN(c3cccc(Cl)c3)CC2)c1C(=O)N1CCCC1 0.18%
Cc1nc(SCC(=O)NCc2ccco2)c2c(=O)n(C)c(=O)n(CC(C)C)c2n1 1.51%
O=c1c2c(n3cnnc3n1C1CCCCC1)-c1ccccc1CC21CCCCC1 3.08%
O=C(CCn1nnc2ccccc2c1=O)N[C@@H](Cc1ccccc1)C(=O)O 2%
COc1ccc(OC)c(CN2CCN(C(=O)c3ccco3)CC2)c1 0.83%
CNC(=O)CN1C(=O)NC(Cc2c[nH]c3ccccc23)C1=O (stereo not drawn) 2.1%
CC(C)(C)OC(=O)CN1C(=O)NC(Cc2c[nH]c3ccccc23)C1=O (stereo not drawn) -0.27%
CC1CN(C(=O)/C=C/c2ccc(SC(F)F)cc2)CC(C)O1 (stereo not drawn) 1.82%
Cc1occc1-c1nnc(SCC(N)=O)n1Cc1ccccc1 1%
COC(=O)c1cccnc1NC(=S)NC1CCCCC1 0.64%
CC(C)OC(=O)c1ccc(Cn2nnc3ccccc3c2=O)cc1 12.4%
Cc1ccc(O)c(NC(=S)NC(=O)CC(C)C)c1 0.23%
Cc1ccc(O)c(NC(=S)NC(=O)c2ccc(-c3ccc(Cl)cc3)o2)c1 -0.16%
CC(C)(C)c1ccc(C2C(C(=O)c3ccco3)=C(O)C(=O)N2CC2CCCO2)cc1 (stereo not drawn) 8.05%
Cc1ccccc1Cn1c(=O)n(CCCC(=O)NCc2ccco2)c(=O)c2sccc21 3.02%
Cc1cccc2nc(Cn3c(=O)n(CCC(=O)NCc4ccco4)c(=O)c4sccc43)cc(=O)n12 10.2%
O=C(CCCn1c(=O)c2sccc2n(CC(=O)NCc2ccco2)c1=O)NCc1ccco1 -0.82%
O=C(CCn1c(=O)c2ccccc2n(Cc2cc(=O)n3ccccc3n2)c1=O)NCc1ccco1 64%
O=C(C1=C[C@@H](c2coc3ccccc3c2=O)C[C@@H](OCc2ccc(CO)cc2)O1)N1CCN(Cc2ccc3c(c2)OCO3)CC1 4.77%
COC(=O)c1cc(S(=O)(=O)NCCc2cccc(C)c2)cn1C 0.96%
COc1ccccc1CNC(=O)Cc1csc(NC(=O)Nc2ccccc2OC)n1 7.68%
CC(C)(C)c1csc(NC(=O)Nc2ccccc2)n1 17.7%
O=C(CCCCCNC(=O)N1CCn2c1nc1ccccc12)N[C@@H](Cc1ccccc1)C(=O)O 0.73%
Cc1ccc2c(Cl)cc(Cl)c(OCC(=O)Nc3ccc(C)c(S(=O)(=O)N(C)C)c3)c2n1 1.79%
Cc1cccn2c(=O)c(/C=C(\C#N)C(=O)NCc3ccco3)c(N3CCC(C(N)=O)CC3)nc12 2.25%
Cc1cccn2c(=O)c(/C=C(\C#N)C(=O)NCc3ccco3)c(N3CCOCC3)nc12 1.08%
CCN1CCN(c2nc3c(C)cccn3c(=O)c2/C=C(\C#N)C(=O)NC)CC1 2.17%
CNC(=O)/C(C#N)=C/c1c(N2CCN(c3ccccc3)CC2)nc2c(C)cccn2c1=O 14.9%
COC(=O)[C@H](CCSC)NC(=O)NCCc1ccccc1F 0.16%
CC1CCN(Cc2c(C(=O)N/N=C/c3ccc(OC(C)C)cc3)nnn2-c2nonc2N)CC1 3%
COc1ccc(C2C3=C(CC(C)(C)CC3=O)N(C)C3=C2C(=O)CC(C)(C)C3)cc1OC 4.11%
COC(=O)C1=C(N)Oc2cc(C)n(CCCn3ccnc3)c(=O)c2C1c1cccc(Cl)c1 (stereo not drawn) 1.81%
O=C(N/N=C/c1ccc2c(c1)OCO2)c1cc(-c2ccccc2)nc2ccccc12 1.93%
CCOc1ccc(-c2cc(C(=O)N/N=C(\C)c3cccnc3)c3ccccc3n2)c(OCC)c1 0.9%
O=C(N/N=C/c1ccc2c(c1)OCO2)c1cc(-c2ccccc2Cl)nc2ccccc12 4.7%
COc1ccc(-c2cc(C(=O)N3CCCCC3)c3ccccc3n2)cc1 0.19%
CCOc1ccc(-c2cc(C(=O)O)c3ccccc3n2)cc1 8.94%
COc1ccc(-c2cc(C(=O)N3CCN(c4ncccn4)CC3)c3ccccc3n2)c(OC)c1 0.07%
COc1ccc(CN(C)CC(=O)Nc2ccccc2C(F)(F)F)c(OC)c1 0.3%
CCOC(=O)C1CCCN(C(=O)c2cccc(S(=O)(=O)N(C)c3ccc(C)cc3)c2)C1 (stereo not drawn) 0.68%
Cc1cccc(/C=N/NC(=O)c2cccc(NC(=O)c3ccccc3)c2)n1 1.75%
CC1(C)CC(=O)C=C(NNC(=O)c2ccc(N)cc2)C1 1.88%
O=C(CN(C(=O)c1csnn1)c1cccc2c1CCCC2)NCc1ccc(F)cc1 1.67%
CCOC(=O)c1c(CN2CCOCC2)oc2ccc(OC(C)=O)cc12 2.6%
COc1ccc(OCc2cc(C(=O)N3CCCC(CO)C3)no2)c2ccccc12 (stereo not drawn) 3.56%
CC1CC(C)(C)NC(=S)N1CC(=O)N1CCN(Cc2ccccc2)CC1 (stereo not drawn) -0.71%
